# Where “and” joins values, the source holds several entries; their conditions need not be identical. Equal values may be shown once. Among all 5,500 compounds or so, about 2,000 (36%) were called active. Roughly 18% stayed inconclusive and do not appear here. This is one part of the list. A number with no mark means an inactive call. Rule as the data show it: active = normalized growth mostly below about 0.91 (no sharp cut-off); inconclusive = no clear call, values can overlap the other calls; inactive = mostly above about 0.92.
# Assay: chemical genetic growth profiling, strain panel (AID 1159580);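 also: tested at 20 µM; growth read once vehicle control cultures reached saturation at 30 °C; 1 = growth at the plate median or of vehicle wells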
# Settings: S. cerevisiae deletion strains, growth OD
smiles,measurement,setting,value
CC(C)CCCC(C)C1CCC2C3CC(=O)[C@H]4C[C@@H](O)CC[C@]4(C)C3CC[C@]12C (stereo partly drawn),normalized growth,"locus YAL021C, strain ccr4, stronger effect = lower value",0.997
same,normalized growth,"locus YAL026C, strain drs2, stronger effect = lower value",0.98
same,normalized growth,"locus YAL030W, strain snc1, stronger effect = lower value",1.01
same,normalized growth,"locus YBL061C, strain skt5, stronger effect = lower value",1
same,normalized growth,"locus YBR009C, strain hhf1, stronger effect = lower value",1
same,normalized growth,"locus YBR021W, strain FUR4, stronger effect = lower value",1.06
same,normalized growth,"locus YBR023C, strain chs3, stronger effect = lower value",1
same,normalized growth,"locus YBR171W, strain sec66, stronger effect = lower value",1
same,normalized growth,"locus YBR229C, strain ROT2, stronger effect = lower value",1.02
same,normalized growth,"locus YBR231C, strain swc5, stronger effect = lower value",0.975
same,normalized growth,"locus YBR279W, strain paf1, stronger effect = lower value",1.01
same,normalized growth,"locus YCL011C, strain gbp2, stronger effect = lower value",1.02
same,normalized growth,"locus YCL016C, strain dcc1, stronger effect = lower value",1.01
same,normalized growth,"locus YCL029C, strain bik1, stronger effect = lower value",1.01
same,normalized growth,"locus YCL061C, strain MRC1, stronger effect = lower value",1.01
same,normalized growth,"locus YCL069W, strain vba3, stronger effect = lower value",1.03
same,normalized growth,"locus YCR088W, strain abp1, stronger effect = lower value",1
same,normalized growth,"locus YDL005C, strain med2, stronger effect = lower value",1.01
same,normalized growth,"locus YDL035C, strain GPR1, stronger effect = lower value",1.01
same,normalized growth,"locus YDL040C, strain nat1, stronger effect = lower value",1.01
same,normalized growth,"locus YDL074C, strain BRE1, stronger effect = lower value",1.05
same,normalized growth,"locus YDL101C, strain DUN1, stronger effect = lower value",1.02
same,normalized growth,"locus YDL185W, strain tfp1, stronger effect = lower value",1.07
same,normalized growth,"locus YDL192W, strain arf1, stronger effect = lower value",1.02
same,normalized growth,"locus YDR001C, strain nth1, stronger effect = lower value",1.02
same,normalized growth,"locus YDR069C, strain doa4, stronger effect = lower value",1
same,normalized growth,"locus YDR101C, strain arx1, stronger effect = lower value",1.01
same,normalized growth,"locus YDR137W, strain rgp1, stronger effect = lower value",0.908
same,normalized growth,"locus YDR150W, strain NUM1, stronger effect = lower value",1
same,normalized growth,"locus YDR159W, strain sac3, stronger effect = lower value",0.963
same,normalized growth,"locus YDR162C, strain NBP2, stronger effect = lower value",1.04
same,normalized growth,"locus YDR195W, strain ref2",1.01
same,normalized growth,"locus YDR297W, strain sur2, stronger effect = lower value",1
same,normalized growth,"locus YDR318W, strain mcm21, stronger effect = lower value",1.01
same,normalized growth,"locus YDR334W, strain swr1, stronger effect = lower value",1.02
same,normalized growth,"locus YDR335W, strain msn5, stronger effect = lower value",1.02
same,normalized growth,"locus YDR388W, stronger effect = lower value",1.01
same,normalized growth,"locus YDR392W, strain spt3, stronger effect = lower value",0.942
same,normalized growth,"locus YDR502C, strain sam2, stronger effect = lower value",1.01
same,normalized growth,"locus YEL003W, strain gim4, stronger effect = lower value",1.01
same,normalized growth,"locus YEL037C, strain rad23, stronger effect = lower value",1
same,normalized growth,"locus YEL061C, strain CIN8 (second series), stronger effect = lower value",1.01
same,normalized growth,"locus YEL061C, strain CIN8, stronger effect = lower value",1
same,normalized growth,"locus YER015W, strain faa2, stronger effect = lower value",1
same,normalized growth,"locus YER016W, strain bim1, stronger effect = lower value",1.01
same,normalized growth,"locus YER110C, stronger effect = lower value",1
same,normalized growth,"locus YER111C, strain swi4, stronger effect = lower value",1
same,normalized growth,"locus YER155C, strain BEM2 (second series), stronger effect = lower value",1.07
same,normalized growth,"locus YER155C, strain BEM2, stronger effect = lower value",0.997
same,normalized growth,"locus YER167W, strain BCK2, stronger effect = lower value",1.03
same,normalized growth,"locus YFR010W, strain ubp6, stronger effect = lower value",1.02
same,normalized growth,"locus YGL078C, strain dbp3, stronger effect = lower value",1.01
same,normalized growth,"locus YGL086W, strain mad1, stronger effect = lower value",1.03
same,normalized growth,"locus YGL167C, strain pmr1, stronger effect = lower value",0.998
same,normalized growth,"locus YGL173C, strain kem1, stronger effect = lower value",1
same,normalized growth,"locus YGL227W, strain vid30, stronger effect = lower value",1.01
same,normalized growth,"locus YGL240W, strain doc1, stronger effect = lower value",0.904
same,normalized growth,"locus YGL248W, strain PDE1, stronger effect = lower value",1.01
same,normalized growth,"locus YGL253W, strain hxk2, stronger effect = lower value",1.02
same,normalized growth,"locus YGR135W, strain pre9, stronger effect = lower value",1
same,normalized growth,"locus YGR252W, strain gcn5, stronger effect = lower value",1.06
same,normalized growth,"locus YHR013C, strain ard1, stronger effect = lower value",1.01
same,normalized growth,"locus YHR027C, strain rpn1, stronger effect = lower value",1.01
same,normalized growth,"locus YHR030C, strain SLT2, stronger effect = lower value",1.02 and 1.05
same,normalized growth,"locus YHR079C, strain IRE1 (second series), stronger effect = lower value",0.99
same,normalized growth,"locus YHR079C, strain IRE1, stronger effect = lower value",1.04
same,normalized growth,"locus YHR094C, strain hxt1, stronger effect = lower value",1.01
same,normalized growth,"locus YHR129C, strain ARP1, stronger effect = lower value",1.02
same,normalized growth,"locus YHR142W, strain chs7, stronger effect = lower value",1.04
same,normalized growth,"locus YHR200W, strain rpn10, stronger effect = lower value",1.03
same,normalized growth,"locus YIL066C, strain RNR3, stronger effect = lower value",1.04
same,normalized growth,"locus YIL073C, strain SPO22, stronger effect = lower value",1.05
same,normalized growth,"locus YIL125W, strain kgd1, stronger effect = lower value",0.998
same,normalized growth,"locus YIR030C, strain dcg1, stronger effect = lower value",1.01
same,normalized growth,"locus YJL092W, strain hpr5, stronger effect = lower value",1.02
same,normalized growth,"locus YJL095W, strain BCK1 (second series), stronger effect = lower value",1.01
same,normalized growth,"locus YJL095W, strain BCK1, stronger effect = lower value",1.03
same,normalized growth,"locus YJL115W, strain asf1, stronger effect = lower value",0.991
same,normalized growth,"locus YJL129C, strain trk1, stronger effect = lower value",1.04
same,normalized growth,"locus YJL134W, strain LCB3, stronger effect = lower value",1.01
same,normalized growth,"locus YJL154C, strain vps35, stronger effect = lower value",1.02
same,normalized growth,"locus YJL164C, strain tpk1, stronger effect = lower value",1.01
same,normalized growth,"locus YJL166W, strain qcr8, stronger effect = lower value",1.06
same,normalized growth,"locus YJL168C, strain set2, stronger effect = lower value",1
same,normalized growth,"locus YJL187C, strain SWE1 (second series), stronger effect = lower value",1.01
same,normalized growth,"locus YJL187C, strain SWE1, stronger effect = lower value",1.02
same,normalized growth,"locus YJR043C, strain POL32, stronger effect = lower value",1.05
same,normalized growth,"locus YJR066W, strain TOR1, stronger effect = lower value",0.998
same,normalized growth,"locus YKL009W, strain mrt4, stronger effect = lower value",1.01
same,normalized growth,"locus YKL068W, stronger effect = lower value",1.02
same,normalized growth,"locus YKL085W, strain MDH1 (second series), stronger effect = lower value",1.01
same,normalized growth,"locus YKL085W, strain MDH1, stronger effect = lower value",1.01
same,normalized growth,"locus YKL160W, strain elf1, stronger effect = lower value",1.02
same,normalized growth,"locus YKL190W, strain CNB1, stronger effect = lower value",1.02
same,normalized growth,"locus YKR001C, strain vps1, stronger effect = lower value",1.02
same,normalized growth,"locus YKR026C, strain gcn3, stronger effect = lower value",1
same,normalized growth,"locus YKR091W, strain srl3, stronger effect = lower value",1.01
same,normalized growth,"locus YLL001W, strain dnm1, stronger effect = lower value",0.982
same,normalized growth,"locus YLL026W, stronger effect = lower value",0.999
same,normalized growth,"locus YLL041C, strain sdh2, stronger effect = lower value",1.01
same,normalized growth,"locus YLR027C, strain aat2, stronger effect = lower value",0.99
same,normalized growth,"locus YLR039C, strain RIC1, stronger effect = lower value",0.767
same,normalized growth,"locus YLR058C, strain SHM2, stronger effect = lower value",1.01
same,normalized growth,"locus YLR102C, strain apc9, stronger effect = lower value",1.01
same,normalized growth,"locus YLR113W, strain HOG1, stronger effect = lower value",0.986
same,normalized growth,"locus YLR221C, strain rsa3, stronger effect = lower value",0.991
same,normalized growth,"locus YLR258W, strain gsy2, stronger effect = lower value",0.994
same,normalized growth,"locus YLR262C, strain YPT6 (second series), stronger effect = lower value",0.76 (active)
same,normalized growth,"locus YLR262C, strain YPT6, stronger effect = lower value",0.831
same,normalized growth,"locus YLR268W, strain sec22, stronger effect = lower value",1.03
same,normalized growth,"locus YLR320W, strain mms22, stronger effect = lower value",1.02
same,normalized growth,"locus YLR330W, strain CHS5, stronger effect = lower value",1.01
same,normalized growth,"locus YLR342W, strain FKS1 (second series), stronger effect = lower value",1.02
same,normalized growth,"locus YLR342W, strain FKS1, stronger effect = lower value",1.01
same,normalized growth,"locus YLR357W, strain rsc2, stronger effect = lower value",1.04
same,normalized growth,"locus YLR370C, strain arc18, stronger effect = lower value",1.02
same,normalized growth,"locus YLR371W, strain rom2, stronger effect = lower value",1
same,normalized growth,"locus YLR384C, strain iki3, stronger effect = lower value",0.99
same,normalized growth,"locus YLR418C, strain cdc73, stronger effect = lower value",1.08
same,normalized growth,"locus YML016C, strain PPZ1, stronger effect = lower value",0.995
same,normalized growth,"locus YML032C, strain rad52, stronger effect = lower value",1
same,normalized growth,"locus YML120C, strain ndi1, stronger effect = lower value",1.02
same,normalized growth,"locus YML124C, strain tub3, stronger effect = lower value",1
same,normalized growth,"locus YMR058W, strain fet3, stronger effect = lower value",1.01
same,normalized growth,"locus YMR078C, strain ctf18, stronger effect = lower value",1.04
same,normalized growth,"locus YMR125W, strain sto1, stronger effect = lower value",1.02
same,normalized growth,"locus YMR129W, stronger effect = lower value",1
same,normalized growth,"locus YMR205C, strain PFK2, stronger effect = lower value",1.02
same,normalized growth,"locus YMR223W, strain ubp8, stronger effect = lower value",1.01
same,normalized growth,"locus YMR231W, strain pep5, stronger effect = lower value",1.02
same,normalized growth,"locus YMR307W, strain GAS1, stronger effect = lower value",1.12
same,normalized growth,"locus YNL067W, strain RPL9B, stronger effect = lower value",1.03
same,normalized growth,"locus YNL071W, strain lat1, stronger effect = lower value",1.02
same,normalized growth,"locus YNL183C, strain NPR1, stronger effect = lower value",1
same,normalized growth,"locus YNL209W, strain ssb2, stronger effect = lower value",1.01
same,normalized growth,"locus YNL233W, strain BNI4, stronger effect = lower value",1.04
same,normalized growth,"locus YNL248C, strain rpa49, stronger effect = lower value",1
same,normalized growth,"locus YNL250W, strain rad50, stronger effect = lower value",1
same,normalized growth,"locus YNL271C, strain bni1, stronger effect = lower value",1
same,normalized growth,"locus YNL298W, strain CLA4, stronger effect = lower value",1.01
same,normalized growth,"locus YNL307C, strain MCK1, stronger effect = lower value",1.04
same,normalized growth,"locus YNL322C, strain KRE1 (second series), stronger effect = lower value",1.01
same,normalized growth,"locus YNR049C, strain mso1, stronger effect = lower value",1
same,normalized growth,"locus YNR052C, strain pop2, stronger effect = lower value",0.997
same,normalized growth,"locus YOL006C, strain TOP1, stronger effect = lower value",1.14
same,normalized growth,"locus YOL012C, strain htz1",1.15
same,normalized growth,"locus YOL147C, strain pex11, stronger effect = lower value",1.01
same,normalized growth,"locus YOR001W, strain rrp6, stronger effect = lower value",0.969
same,normalized growth,"locus YOR061W, strain CKA2, stronger effect = lower value",1.02
same,normalized growth,"locus YOR069W, strain VPS5, stronger effect = lower value",1
same,normalized growth,"locus YOR070C, strain gyp1, stronger effect = lower value",0.989
same,normalized growth,"locus YOR080W, strain dia2, stronger effect = lower value",0.998
same,normalized growth,"locus YOR083W, strain WHI5, stronger effect = lower value",1.02
same,normalized growth,"locus YOR106W, strain vam3, stronger effect = lower value",1.02
same,normalized growth,"locus YOR136W, strain idh2, stronger effect = lower value",1
same,normalized growth,"locus YOR144C, strain elg1, stronger effect = lower value",1
same,normalized growth,"locus YOR184W, strain ser1, stronger effect = lower value",1.04
same,normalized growth,"locus YOR231W, strain MKK1, stronger effect = lower value",1.02
same,normalized growth,"locus YOR265W, strain rbl2, stronger effect = lower value",1
same,normalized growth,"locus YOR270C, strain vph1, stronger effect = lower value",1.04
same,normalized growth,"locus YOR290C, strain snf2, stronger effect = lower value",1.03
same,normalized growth,"locus YOR316C, strain cot1, stronger effect = lower value",1
same,normalized growth,"locus YPL051W, strain arl3, stronger effect = lower value",0.985
same,normalized growth,"locus YPL055C, strain LGE1, stronger effect = lower value",1.07
same,normalized growth,"locus YPL078C, strain atp4, stronger effect = lower value",1.02
same,normalized growth,"locus YPL106C, strain sse1, stronger effect = lower value",1.02
same,normalized growth,"locus YPL240C, strain hsp82, stronger effect = lower value",1.01
same,normalized growth,"locus YPL256C, strain CLN2, stronger effect = lower value",1.04
same,normalized growth,"locus YPR119W, strain clb2, stronger effect = lower value",1
same,normalized growth,"locus YPR141C, strain kar3, stronger effect = lower value",1.01
same,normalized growth,"locus YPR163C, strain tif3, stronger effect = lower value",1.01
same,normalized growth,"locus YPR167C, strain met16, stronger effect = lower value",0.995
same,normalized growth,"strain wtn01, stronger effect = lower value",1.03

# From PubChem BioAssay AID1159580 (chemical genetic matrix, 2015)
